Data: PubChem BioAssay AID743449 (Broad Institute, 2014)
Hit rate of the full screen: of about 9,900 compounds, about 90 (0.9%) were called active. About 2% were inconclusive and are not listed. The sample holds actives, similar compounds and a random draw of the others, so the mix is not that of the screen.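 The calls were made as follows: active = mean normalized replicate activity at least 50 and at least half of replicates each reaching 50; inconclusive = only one of the two criteria met; inactive = neither criterion met.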

Experiment: reduction of CTGF mRNA in DLD1 cells – DLD1 colon cancer cells, RT-qPCR, single point, primary screen (AID 743449);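 also: 0% = neutral control wells and 100% = dasatinib control wells; higher means stronger suppression of CTGF expression like dasatinib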
Conditions: 24 h, at 12.5 µM, hits give high values

inhibition, active:
CS(=O)(=O)N1CC(=O)N2[C@H](C1)[C@@H](c1ccc(C#Cc3ccc(F)cc3)cc1)[C@@H]2CO 63.2%
C[C@@H]1CC=CC[C@H](c2ccc(F)cc2)NC(=O)[C@@H](Cc2ccccc2)N(C)C(=O)c2ccccc2O1 (mixture of isomers) 60.2%
C[C@@H]1CN([C@@H](C)CO)C(=O)c2cccc(NC(=O)c3nc4ccccc4s3)c2O[C@H]1CN(C)C(=O)Nc1ccc2c(c1)OCO2 52.6%
CO[C@H]1CN(C)C(=O)c2cc(NC(=O)Nc3ccccc3F)ccc2OC[C@H](C)N(CCC(F)(F)F)C[C@@H]1C 65.1%
COCC(=O)N1CC(=O)N2[C@H](CO)[C@@H](c3ccc(C#CC4CC4)cc3)[C@H]2C1 62.3%
CO[C@@H]1CN(C)C(=O)c2cc(NS(=O)(=O)c3ccccc3C)ccc2OC[C@@H](C)N(S(=O)(=O)c2ccccc2)C[C@H]1C 75.2%
CCCNC(=O)N1[C@H](C#N)[C@@H](c2ccc(C#Cc3cccc(F)c3)cc2)[C@@H]1CO 69.7%
COc1ccccc1S(=O)(=O)N1CC[C@@H]2[C@H]1c1cc(-c3cccc(C#N)c3)ccc1N(C)[C@H]2CO 62.1%
CCC(=O)N1Cc2cc(C(=O)NCc3cccc(F)c3)nc(-c3cccc(C4=CCCC4)c3)c2[C@H]1CCO 50.2%
C[C@@H]1CN([C@@H](C)CO)C(=O)c2ccccc2-c2ccccc2CO[C@H]1CN(C)C(=O)Nc1ccc(-c2ccccc2)cc1 73.6%
CC(C)NC(=O)N[C@@H]1CC[C@H](CC(=O)NCCCN(C)C)O[C@@H]1CO 50.2%
C[C@@H]1CN([C@@H](C)CO)C(=O)c2cc(NC(=O)Nc3ccccc3)ccc2O[C@@H](C)CCCCO[C@@H]1CN(C)C(=O)Nc1ccccc1 62.7%
Cc1cccc(-c2ccc([C@@H]3[C@@H](CO)N4CCCCN(S(=O)(=O)c5ccccc5F)C[C@@H]34)cc2)c1 63.6%
O=C(Nc1ccccc1)[C@@H]1[C@@H](CO)[C@@H]2Cn3c(cccc3=O)[C@H]1N2C(=O)c1ccc(F)cc1 51.2%

inhibition, inactive:
Cc1cccc(-c2ccc([C@H]3[C@@H](CO)N4CCCCN(S(=O)(=O)c5ccccc5F)C[C@@H]34)cc2)c1 -8.63%
COc1ccccc1C#Cc1ccc([C@@H]2[C@@H](CO)N3CCCCN(C(=O)C4CCC4)C[C@H]23)cc1 4.8%
O=C(c1ccccc1F)N1CC[C@H]2[C@H](CO)Nc3ccc(Br)cc3[C@H]21 -3.54%
Cc1ccccc1-c1ccc([C@@H]2[C@H](CO)N3CCCCN(S(=O)(=O)Cc4ccccc4)C[C@@H]23)cc1 26%
C[C@H](CO)N1C[C@H](C)[C@H](CN(C)C(=O)Nc2ccc3c(c2)OCO3)Oc2c(NC(=O)c3nc4ccccc4s3)cccc2C1=O 14.1%
C[C@@H]1CCCCO[C@H](CN(C)C(=O)Nc2ccccc2)[C@H](C)CN([C@@H](C)CO)C(=O)c2cc(NC(=O)Nc3ccccc3)ccc2O1 0.777%
CCCN1C[C@H](C)[C@H](OC)CN(C)C(=O)c2ccc(NS(=O)(=O)c3cn(C)cn3)cc2OC[C@H]1C -8.06%
N#Cc1cccc(-c2ccc3c(c2)[C@@H]2[C@@H](CCN2S(=O)(=O)c2ccc(F)cc2)[C@@H](CO)N3)c1 22.5%
C[C@@H]1CN([C@@H](C)CO)S(=O)(=O)c2ccc(C#Cc3cccc(F)c3)cc2O[C@@H]1CN(C)S(=O)(=O)c1cn(C)cn1 40.9%
O=C(C[C@H]1CC[C@H]2[C@@H](COC[C@@H](O)CN2C(=O)c2cccnc2)O1)NCC1CC1 6.53%
C[C@H]1CN([C@@H](C)CO)C(=O)c2cc(NC(=O)C3CC3)ccc2O[C@@H]1CN(C)S(=O)(=O)c1ccccc1 -17.4%
CS(=O)(=O)N1CC(=O)N2[C@H](C1)[C@H](c1ccc(C#Cc3ccc(F)cc3)cc1)[C@@H]2CO -7.23%
CCC(=O)N1C[C@@H](C)[C@@H](OC)CN(C)C(=O)c2cc(NC(=O)Nc3ccc(Cl)cc3)ccc2OC[C@@H]1C 15%
CO[C@@H]1CN(C)C(=O)c2cc(NC(=O)Nc3ccccc3F)ccc2OC[C@H](C)N(CCC(F)(F)F)C[C@H]1C 21%
CCCC(=O)N1CCC2(CC1)CN[C@@H](CO)c1[nH]c3cc(OC)ccc3c12 -5.58%
COc1ccccc1C#Cc1ccc([C@@H]2[C@H]3CN(C(=O)C4CCC4)CCCCN3[C@H]2CO)cc1 14.7%
C[C@H]1CC=CC[C@H](c2cccc(Cl)c2)NC(=O)[C@@H](Cc2ccccc2)N(C)C(=O)c2ccccc2O1 (mixture of isomers) -83.3%
C[C@@H]1CN([C@@H](C)CO)C(=O)c2cccc(NC(=O)c3nc4ccccc4s3)c2O[C@@H]1CN(C)C(=O)Nc1ccc2c(c1)OCO2 13.9%
CO[C@@H](CN(C)S(=O)(=O)c1ccc(F)cc1)[C@H](C)CN(Cc1ccccc1Cl)[C@H](C)CO -18%
COc1cccc(CNC(=O)[C@H]2[C@H](CO)[C@H]3Cn4c(ccc(-c5cncnc5)c4=O)[C@H]3N2C)c1 1.36%
O=S(=O)(c1ccccc1)N1CCCCN2[C@H](CO)[C@H](c3ccc(C#CC4CCCC4)cc3)[C@H]2C1 -84.2%
C[C@@H]1CN([C@H](C)CO)C(=O)CCCn2nncc2CO[C@H]1CN(C)Cc1cccc(C(F)(F)F)c1 20.5%
CCCNC(=O)N(C)C[C@H]1[C@H](c2ccccc2)[C@@H](CO)N1C(=O)c1ccccc1 13.1%
CCS(=O)(=O)N1CC(=O)N2[C@H](CO)[C@@H](c3ccc(C4=CCCCC4)cc3)[C@@H]2C1 0.977%
C[C@H](O)C#Cc1ccc([C@@H]2[C@H]3CN(C(=O)c4ccc5c(c4)OCO5)CCCCN3[C@H]2CO)cc1 -48.5%
O=C(C[C@@H]1CC[C@@H]2[C@H](COC[C@@H](O)CN2C(=O)c2cnccn2)O1)N1CCN(c2ccccc2)CC1 -2.5%
CCC(=O)N(CC(C)C)C[C@@H]1[C@@H](c2ccccc2)[C@H](CO)N1C(=O)C1CCC1 3.26%
CC(=O)N1CC2(C1)[C@H](c1ccccc1)[C@H](CO)N2C(=O)c1cnccn1 -10.2%
CCCNC(=O)N1C[C@@H]2[C@H](c3ccccc31)[C@@H](CO)N2Cc1cccc(OC)c1 -37.6%
COc1ccc([C@H]2C/C=C\C[C@H](c3ccc4c(c3)OCO4)NC(=O)[C@H](c3ccccc3)CC(=O)N2)c(OC)c1 -62.1%
CCNC(=O)c1cc2c(c(-c3cccc(-c4ccccc4F)c3)n1)[C@H](CCO)N(C(=O)CC1CC1)C2 -97.9%
CCNC(=O)[C@@H]1[C@@H](CO)[C@@H]2Cn3c(cccc3=O)[C@H]1N2C(=O)Nc1cc(F)ccc1F -43%
O=C(c1cccc(F)c1)N1CCCCN2[C@H](C1)[C@H](c1ccc(C#CC3(O)CCCC3)cc1)[C@@H]2CO 24%
O=C(CC1CC1)N1CC(=O)N2[C@H](C1)[C@H](c1ccc(C#Cc3cccc(F)c3)cc1)[C@@H]2CO 23.8%
C[C@@H]1CN([C@H](C)CO)C(=O)c2cccc(NC(=O)c3nc4ccccc4s3)c2O[C@@H]1CN(C)C(=O)Nc1ccc2c(c1)OCO2 6.24%
COCC(=O)N1CC[C@@H]2[C@@H](CO)Nc3ccc(C#Cc4ccc(F)cc4)cc3[C@@H]21 12.9%
CC(=O)N1CCCCN2[C@H](CO)[C@H](c3ccc(-c4ccccc4)cc3)[C@H]2C1 9.46%
CO[C@@H]1CN(C)C(=O)c2ccc(NS(=O)(=O)c3ccc(C)cc3)cc2OC[C@H](C)N(C)C[C@@H]1C -16.4%
O=C(C[C@@H]1CC[C@@H](NC(=O)C2CCOCC2)[C@@H](CO)O1)NCC1CCCCC1 -39.2%
CC(C)NC(=O)N[C@@H]1CC[C@@H](CC(=O)NCCCN(C)C)O[C@H]1CO 1.3%
CCCC(=O)Nc1ccc2c(c1)C(=O)N(C)C[C@H](OC)[C@@H](C)CN(C(=O)c1ccccn1)[C@@H](C)CO2 25.7%
C[C@@H]1CN([C@H](C)CO)C(=O)c2ccccc2-c2ccccc2CO[C@H]1CN(C)C(=O)[C@@H]1CCCN1C 3.47%
O=C(CN1CCOCC1)N[C@@H]1CC[C@@H](CCn2cc(C3CC3)nn2)O[C@H]1CO -8.58%
C[C@H](CO)N1C[C@H](C)[C@@H](CN(C)C(=O)c2cc(-c3ccccc3)on2)OCc2cnnn2CCCC1=O -12.2%
CC(C)[C@@H]1C(=O)N[C@H](c2cccc(Cl)c2)CC=CC[C@@H](C)Oc2ccccc2C(=O)N1C (mixture of isomers) 14.5%
COc1ccc(CN(C)C[C@@H]2OCCCC[C@@H](C)Oc3ccc(NC(=O)C4CCCCC4)cc3C(=O)N([C@H](C)CO)C[C@@H]2C)cc1 -11.6%
O=C(C[C@H]1CC[C@H]2NC[C@H](O)COC[C@@H]2O1)N1CCc2ccccc2C1 1.25%
COc1ccc(NC(=O)N2CCCCN3[C@H](CO)[C@H](c4ccc(-c5ccccc5F)cc4)[C@H]3C2)cc1 -50.7%
COc1ccc2c3c(n(C)c2c1)[C@@H](CO)N(C(C)=O)CC31CN(S(=O)(=O)c2ccccc2)C1 1.07%
CNC[C@H]1Oc2c(NC(=O)Nc3cccc4ccccc34)cccc2C(=O)N([C@@H](C)CO)C[C@H]1C -2.92%
